The record followed here is PubChem BioAssay (NCATS).

Results filed as inconclusive are left out. Calls of active or inactive are those of the source. Calls follow the shape of the dose curve; as a rule, active = well fitted inhibition curve with a large enough effect; inconclusive = small, poorly fitted or top-dose-only effect; inactive = flat fitted curve, though single readings scatter.
Potency is read from the fitted curve at half-maximal effect.

The nature of the assay: Confirmatory screen GU Rhodamine qHTS for Zika virus inhibitors qHTS (AID 1347157). Also: nearly all actives have a fitted effect of over 70% in size. Conditions: purified enzyme assay, Rhodamine110 substrate fluorescence, 15 min; series mostly up to 114 µM. An excerpt: Avindra Nath, Ph.D., National Institute of Neurological Disorders and Stroke (NINDS), Bethesda, MD
Radhakrishnan Padmanabhan, Ph.D., Georgetown University (GU), Washington D.C.
Zika Virus causes congenital defects, including microcephaly and is associated with Guillain-Barre syndrome, eningoencephalitis and myelitis in infected adult. […] Using a target-based approach, we hope to establish a screening paradigm to uncover novel, cell-active NS2B-NS3 protease (Zika Virus) specific inhibitors from NCATS' collection of small molecules using qHTS.
Four assay panel was created to identify potential Zika Virus inhibitors. Namely, (1) GU unlinked NS2B-NS3 AMC tagged protease qHTS, (2) GU unlinked NS2B-NS3 Rhodamine tagged protease qHTS, (3) NINDS linked NS2B-NS3 AMC tagged protease qHTS, (4) NINDS linked NS2B-NS3 Rhodamine tagged protease qHTS. Active compounds were re-acquired and re-screened to confirm inhibition. Inhibitors were further screened against various confirmatory and counterscreens in dose response format.
Early Translation Branch (ETB)
National Center for Advancing Translational Sciences (NCATS), Rockville, MD
National Institute of Health (NIH), Bethesda, Maryland
Padmanabhan lab provided the NS2B hydrophilic domain and NS3 protease domain in a noncovalent complex used for the unlinked assay. Control compound aprotinin is obtained from Thermo Scientific (#78432; Waltham, Massachusetts). Rhodamine110 substrate ([N-Cbz]-Nle-Lys-Arg-Arg-Rhod110-Arg-Arg-Lys-Nle-[N-Cbz]) was purchased from either Genscript or Bachem.
1536-well Protease (Rhodamine110 Substrate) Assay:
Briefly, 3 microL of enzyme (25 nM final concentration), in assay buffer (10 mM Tris-HCl pH 8.0 with 0.01% Tween 20) were dispensed into a 1,536-well solid-bottom black plate (Greiner Bio One, Monroe, NC). Twenty-three nL of compounds (final concentration range 7.28 nM to 114 microM) or control Aprotinin (final concentration range 3.47 nM to 114 microM) were transferred via Wako Pin-tool (Wako Automation, Richmond, VA). Samples were incubated (room temperature, protected from light) for 15 minutes followed by a 1 microL Rhodamine110 substrate addition (1.5 microM final concentration). Plates were then immediately read on a ViewLux High-throughput CCD imager (PerkinElmer, Waltham, MA) equipped with FITC fluorescence optics (480(20) nm excitation, 540(25) nm emission), then incubated (room temperature, protected from light) for 15 minutes (~15% conversion). The change in fluorescence intensity over the 15-minute reaction period was normalized against no-inhibitor and no-enzyme controls and the resulting percent inhibition data were fitted to a 4-parameter Hill equation. Aprotinin was used as intraplate control.
Background: qHTS replaces the single test concentration by a dilution series.
For `COc1cc(C(=O)O)ccc1NC(=O)C1NC(CC(C)(C)C)C(C#N)(c2ccc(Cl)cc2F)C1c1cccc(Cl)c1F` (centres undefined), the Potency is 4.41 µM (active). As for `O=S(=O)(Nc1cc(Cl)c(Oc2cnc3ccccc3c2)c(Cl)c1)c1ccc(Cl)cc1Cl`, the figure is 1.75 µM (active); as for `O=C(O)c1ccc(S(=O)(=O)N(Cc2ccc(OC(F)(F)F)cc2)c2ncc(C(F)(F)F)cc2Cl)cc1`, 3.93 µM (active). Take `CCCCCc1ccc(/C=C/C(=O)Nc2cc(Cl)ccc2C(=O)O)cc1`: the Potency is 1.75 µM (active). With `N#Cc1ccc(N2N=C3c4ccc(C(=O)O)cc4CC[C@@H]3[C@@H]2C2CCCC2)cc1Cl` the figure was 2.21 µM (active); with `CC#C[C@@H](CC(=O)O)c1ccc(OCc2cccc(-c3ccc(C(F)(F)F)cc3)c2)cc1`, 0.698 µM (active).

Take `CCCCCCCOc1cc2c(cc1/C(C)=C/c1ccc(C(=O)O)cc1)C(C)(C)CCS2(=O)=O`: the Potency is 1.97 µM (active).

As to `CC#C[C@@H](CC(=O)O)c1ccc(OCc2ccc(CN3CCC4(C=Cc5ccccc54)CC3)s2)cc1`, the Potency was 2.78 µM (active). As for `O=C(Nc1ccc(-c2ccc(Cl)c(Cl)c2)cc1)C1=C(O)c2ccccc2S(=O)(=O)N1`, the figure is 2.48 µM (active); as for `COc1ccc2nccc(C(=O)CC[C@@H]3CCN(CC#Cc4cc(F)cc(F)c4F)C[C@@H]3C(=O)O)c2c1`, 39.3 µM (active); as for `Cc1cc(OCCCS(C)(=O)=O)cc(C)c1-c1cccc(COc2ccc3c(c2)OCC3CC(=O)O)c1` (centres undefined), 8.79 µM (active). For the molecule `Oc1cccc(-c2c3nc(c(-c4cccc(O)c4)c4ccc([nH]4)c(-c4cccc(O)c4)c4nc(c(-c5cccc(O)c5)c5ccc2[nH]5)CC4)C=C3)c1`, the Potency is 22.4 µM (active). As for `CC(C)(C)Sc1c(CC(C)(C)C(=O)O)n(Cc2ccc(Cl)cc2)c2ccc(OCc3ccc4ccccc4n3)cc12`, the figure is 3.93 µM (active).

Take `O=C(O)c1cc(N(Cc2ccc(C3CCCCC3)cc2)C(=O)c2ccc(Oc3ccccc3)cc2)ccc1O`: the Potency is 1.75 µM (active).

As for `CC(C)C[C@H](CO)Nc1nc(S[C@@H](C)c2ccccc2)nc2nc(N)sc12`, the Potency is 55.5 µM (active). Turning to `O=C(O)c1cccc(-c2ccc(-c3cn(C(=O)N4CCCCC4Cc4ccccc4)nn3)cc2)c1` (centres undefined), the Potency was 4.41 µM (active). With `CC(O)(C(=O)O)C1CCC2(C)C1CCC1(C)C2CCC2C3(C)CCC(O)C(C)(COC4OC(CO)C(O)C(O)C4O)C3CCC21C` (centres undefined) the figure was 13.1 µM (active); with `COc1ccc2cc(-c3cc(-c4cc(Cl)cc(Cl)c4)nn3C(C)c3ccc(C(=O)NCCC(=O)O)cc3)ccc2c1` (centres undefined), 5.55 µM (active). For the molecule `CCC(C)/C=C(C)/C=C/C1=CC2=CC(=O)C3(C)OC(C)(O)C(C(=O)OC)C3C2=CO1` (centres undefined), the Potency was 19.2 µM (active). Take `Cc1cc(C)c2c(c1)C(N(Cc1cc(C(F)(F)F)cc(C(F)(F)F)c1)c1nnn(C)n1)CCCN2CC1CCC(C(=O)O)CC1` (centres undefined): the Potency is 8.79 µM (active). As for `C=C1/C(=C/C=C2\CCC[C@]3(C)[C@@H]([C@H](C)/C=C/[C@@H](C)C(C)C)CC[C@@H]23)C[C@@H](O)C[C@@H]1O`, the figure is 49.4 µM (active); as for `CC1=C(C(=O)OC2CCCCC2)C(c2ccc([N+](=O)[O-])cc2)C2=C(CC(C)(C)CC2=O)N1` (centres undefined), “inactive”. With `O=C(Nc1cc(C(F)(F)F)cc(C(F)(F)F)c1)c1cnc(Cl)nc1C(F)(F)F` the figure was 24.8 µM (active); with `COc1ccc(-c2ccccc2)cc1NS(=O)(=O)c1cc(Cl)cc(Cl)c1O`, 1.21 µM (active).

Turning to `O=C(O)c1ccc(N2C(=O)/C(=C/c3ccc(-c4ccc([N+](=O)[O-])cc4)o3)C=C2c2ccccc2)cc1`, the Potency was 1.56 µM (active). With `C[C@H]1CO[C@@H]2Cn3cc(C(=O)NCc4ccc(F)cc4F)c(=O)c(O)c3C(=O)N12` the entry was “inactive”. With `CC(C)C[C@H](C(=O)O)c1cc(-c2ccc(C(F)(F)F)cc2)cc(-c2ccc(C(F)(F)F)cc2)c1` the figure was 3.12 µM (active); with `Cc1noc(-c2ccc(-c3ccc(CC(=O)O)cc3)cc2)c1NC(=O)O[C@H](C)c1ccccc1Cl`, 5.55 µM (active); with `O=C(Nc1ccc(/C=C/c2ccc(NC(=O)c3cc(S(=O)(=O)O)c4cccnc4c3O)cc2S(=O)(=O)O)c(S(=O)(=O)O)c1)c1cc(S(=O)(=O)O)c2cccnc2c1O`, 2.82 µM (active).
